The text below walks through data of PubChem BioAssay (NCI).

This is part of a sample that, as a whole, favours compounds with a hit. Of some 83,000 tested, about 20% had one in any assay.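 Results are percent growth after 48 hours of single-concentration exposure. 100 means growth as in untreated cells, lower positive values show inhibition; negative values down to -100 show cell death.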 A number with no mark means an inactive call. Calls of active or inactive are those of the source. Rule for the calls: active = growth percent below 10; inactive = the rest.

The assay relates to LOX IMVI melanoma. In words: NCI-60 one-dose screen, 48 h (100 = growth as untreated, 0 = no growth, -100 = all killed). Conditions: 10 µM unless noted.
Regarding `O=C(Nc1ccc(Oc2ccc(Nc3nc4ccccc4s3)cc2)cc1)Nc1ccc(Cl)c(C(F)(F)F)c1`, the growth was -88.3% (active).

On to `C[C@]12CCc3nc(Nc4ccc(O)cc4)sc3C1=CC[C@@H]1[C@@H]2CC[C@]2(C)/C(=N/NC(N)=S)CC[C@@H]12`, for which the growth is -52.5% (active).

Turning to `Cc1cc(N=Nc2ccc(-c3ccc(N=Nc4ccc(O)c(C(=O)O)c4)cc3)cc2)c(N)c(N=Nc2ccc(C(=O)O)cc2)c1N`, the growth is 93.9%.

As for `c1ccc2c(c1)cnc1ccccc12`, the growth is 104%.

Regarding `Cc1cc(C)c2c(n1)sc1c(Nc3ccc(OCc4ccccc4)cc3)ncnc12`, the growth is 91.7%.

Turning to `COc1ccc2[nH]c(C(=O)OCc3ccc4cccc(O)c4n3)cc2c1`, the growth is -89.1% (active).

`Cc1ccc2oc(=O)cc(-c3nc4ccc([N+](=O)[O-])cc4[nH]3)c2c1`: the growth was 67.7%.

`Cc1nc2ccc(Nc3nc(Cl)nc(N4CCOCC4)n3)cc2n1Cc1ccccc1`: the growth was 67.7%.

On to `CC(=O)c1c(O)c(C)c(O)c2c1OC1=CC(=O)/C(=C(/C)N)C(=O)C12C` (centres undefined), for which the growth is 86.6%.

Turning to `O=C(CI)NCCNc1cccc2c(S(=O)(=O)O)cccc12`, the growth is 103%.

As for `O=c1[nH]cnc2nc[nH]c12`, the growth was 98.4%.

As to `CCN(CC)C(Cl)=Nc1ccc(Cl)cc1`, the growth was 102%.

With `c1ccc2c(Cc3csc4ccccc34)csc2c1`, the growth was 84.3%.

Turning to `COS(=O)(=O)CCN(CCOS(C)(=O)=O)S(C)(=O)=O`, the growth was 96.5%.

Regarding `COc1cc(C2CC(c3cccc(Nc4ccnc5cc(Cl)ccc45)c3)=NN2c2ccccc2)cc(OC)c1OC` (centres undefined), the growth was 46.1%.

As to `O=C1/C(=C\c2cccn2Cc2ccc(F)cc2)c2ccccc2N1c1c(Cl)cccc1Cl`, the growth is 91.1%.

Consider `CC(C)(C)c1ccc(Cn2c(-c3nonc3N)nc3ccccc32)cc1`, for which the growth is 70.2%.

Regarding `CSC(=S)N/N=C(\C)c1ccccn1`, the growth is 12.7%.

Turning to `CCC(C)C1NC(=O)c2nc(oc2-c2ccccc2)-c2csc(n2)-c2csc(n2)-c2nc(oc2C)-c2coc(n2)CNC(=O)C(C(C)CC)NC1=O` (centres undefined), the growth was -72.4% (active).

`CCOC(=O)C1=C(C)NC(SCc2nnc(-c3ccc(Cl)cc3)o2)=NC1c1ccc(Br)cc1` (centres undefined): the growth was 75%.

For `CC(CN1CCN(C)CC1)CN1c2ccccc2Sc2ccc(C(F)(F)F)cc21` (centres undefined), the growth is -2.88% (active).

For the molecule `Cc1[nH]nc2ccc3nc(-c4ccc5[nH]ncc5c4)c4c(c3c12)CCCC4`, the growth is 29.6%.

`CCCOC(=O)C1c2cc3c(cc2CC(C)C1C(=O)OCCC)OCO3` (centres undefined): the growth was 65.4%.

Turning to `COc1cc(C2CC(c3ccc(Nc4ccnc5cc(Cl)ccc45)cc3)=NN2c2ccccc2)cc(OC)c1OC` (centres undefined), the growth was 58.7%.

Regarding `CC(=O)c1c(C)nc(-c2cc(C)cc(Cl)c2)nc1-c1cccc(Oc2ccccc2)c1`, the growth was 78.4%.

Consider `CC(C)NC(=O)OCC#CCOC(=O)NC(C)C`, for which the growth is 104%.

Turning to `Cc1nc2c(-c3cnc(N)nc3)nc(N3CCOCC3)nc2n1C(C)C`, the growth is -1.69% (active).

`[Ag].[Ag].[NH-]S(=O)(=O)c1ccc(N=Nc2cc(N=Nc3ccc(S([NH-])(=O)=O)cc3)c3c(NC(=O)C(Cl)Cl)cccc3c2OC(=O)C(Cl)Cl)cc1.[c-]1nccs1.[c-]1nccs1`: the growth was 78.7%.

As to `Nc1ccc(N(O)/C=C2\C=CC=CC2=O)cc1N`, the growth was 48.8%.

With `Cc1nc2ccc(Nc3nc(N4CCOCC4)nc(N4CCN(C)CC4)n3)cc2n1Cc1ccccc1`, the growth was 74.7%.

`CC(C)CC(NC(=O)C(CCCN=C(N)N)NC(=O)OCc1ccccc1)C(=O)NC(CNC(=O)/C=C/c1ccccc1)C(C)C` (centres undefined): the growth was 94.8%.

Regarding `CCOC(=O)c1ccc(NCCC(=O)O)cc1`, the growth is 101%.

As to `Cc1ccc(-c2cnc3sc4ccc(Cl)cc4n23)cc1`, the growth was 94.2%.

With `COc1cc(C)c2c(=O)c3c(oc2c1)C(=O)c1c(O)c(OC)cc(O)c1C3=O`, the growth is 3.56% (active).

On to `O=C(OCc1ccc2c(Br)cc(Br)c(O)c2n1)c1cc2ccccc2[nH]1`, for which the growth was -93.4% (active).

`CN1CCN(Cc2ccc(NC(=O)c3cncc(C#Cc4cnc5cccnn45)c3)cc2C(F)(F)F)CC1`: the growth was -16.2% (active).

For the molecule `CCOC(=O)c1ccccc1SC(C[N+](=O)[O-])c1ccccc1` (centres undefined), the growth is 30.9%.

On to `CC(C)CC(NC(=O)OCC1c2ccccc2-c2ccccc21)C(=O)O` (centres undefined), for which the growth was 103%.

Consider `CN1CCN(Cc2ccc(NC(=O)c3cncc(C#Cc4ccc(N)nc4)c3)cc2C(F)(F)F)CC1`, for which the growth is -25.8% (active).
